Measurements reported in PubChem BioAssay AID886 (National Center for Advancing Translational Sciences (NCATS), 2007).
“And” between values parts separate entries of the source, which are not always exact repeats. Identical values can stand only once. Screen size: about 73,000 compounds; about 2,500 (3.4%) were called active. Inconclusive results (about 7%) are left out. The sample holds actives, similar compounds and a random draw of the others, so the mix is not that of the screen. Values without a mark were called inactive. The call rests on the fitted dose curve; in most records, active means well fitted inhibition curve with a large enough effect; inconclusive means small, poorly fitted or top-dose-only effect; inactive means no such curve, though single readings can be large or run the other way.

Biological target: 3-hydroxyacyl-CoA dehydrogenase type-2 (Homo sapiens) (UniProt Q99714)
Sequence (Q99714 whole entry, looked up): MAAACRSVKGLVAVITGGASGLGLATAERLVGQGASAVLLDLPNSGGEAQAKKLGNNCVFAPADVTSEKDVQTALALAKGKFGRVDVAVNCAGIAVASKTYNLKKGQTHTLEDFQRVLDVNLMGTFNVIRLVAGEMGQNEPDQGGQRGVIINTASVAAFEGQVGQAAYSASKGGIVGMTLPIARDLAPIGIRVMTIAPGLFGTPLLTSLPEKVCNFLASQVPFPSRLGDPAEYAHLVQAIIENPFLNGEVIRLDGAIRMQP
Sequence (Q99714 whole entry, looked up): as above
Test: qHTS Assay for Inhibitors of HADH2 (Hydroxyacyl-Coenzyme A Dehydrogenase, Type II); further: nearly all actives have a fitted effect of over 60% in size
Details: recombinant HADH2, NADH fluorescence, beta-hydroxybutyryl-CoA; series mostly up to 57.1 µM; activity change, negative = inhibition: at the top concentration
Text: Assay Overview: NIH Molecular Libraries Screening Centers Network [MLSCN] NIH Chemical Genomics Center [NCGC] Structural Genomics Consortium [SGC] Grant Number: None HADH2: Hydroxyacyl-Coenzyme A dehydrogenase, type II, was supplied by researchers at the Structural Genomics Consortium, Oxford University lab (PI Udo Oppermann). The mitochondrial enzyme 17-hydroxysteroid dehydrogenase type 10 (HSD17-10) previously classified as type II hydroxyacyl-CoA dehydrogenase (HADH2) catalyzes the NAD+ dependent oxidation of a variety of substrates including acyl-CoAs, androgens and neurosteroids as well as bile acids(Shafqat N, Marschall HU, Filling C, et al. Biochemical Journal. 2003;376(Pt 1):49-60). The role in neurodegeneration by binding to amyloid-peptide led to its identification (Oppermann UC, et al FEBS Letters. 1999;451(3):238-242 and Yan SD, et al. Nature. 1997;389(6652):689-695), and mutations in its gene appear to be causative for 2-methyl-3-hydroxybutyryl-CoA dehydrogenase deficiency (Ofman R, et al. American Journal of Human Genetics. 2003;72(5):1300-1307). The enzyme was produced by E.coli fermentation as His-tagged recombinant for the purpose of X-ray structure determination, and had been mass-spectrometry characterized. Inhibition of HADH2 activity was screened by utilizing beta-hydroxybutyryl coenzyme A as an electron donor and NAD+ as an electron acceptor/cofactor. An increase in the fluorescence intensity due to conversion of NAD+ to NADH was used to measure the enzyme activity.
Assay Protocol: Buffer: 100 mM Tris-HCl pH 9.0, containing 0.01 % Tween-20. Reagents/Controls: Buffer in columns 3 and 4 as negative control (no enzyme). Substrate/cofactor solution: 1 mM NAD+ and 90 uM beta-hydroxybutyryl coenzyme A (Sigma-Aldrich, St. Louis, MO) final concentrations dispensed throughout the plate. Enzyme: 20 nM HADH2 final concentration in columns 1, 2, 5-48. Column 1 is neutral (100% activity). Column 2 contained titration of apomorphine (Sigma-Aldrich, A 4393, PubChem CID 2215, top concentration 500 uM, then 1:2 dilution in duplicate) Assay Steps: Three uL of enzyme were dispensed to 1536-well Greiner black solid bottom plates. Compounds and controls (23 nL) were transferred via Kalypsys PinTool. The plates were incubated for 15 min at room temperature, and then 1 uL of substrate/cofactor solution was added to start the reaction. The plates were immediately transferred to and read every 30 seconds for 4 min on ViewLux High-throughput CCD imager (Perkin-Elmer) using 360 nm excitation and 450 nm emission fluorescence protocol. The fluorescence intensity difference between the last and the first time points was used to compute reaction progress.
On the % scale 0 is the no-effect control and ±100 the full control effect; potency means the concentration at half of the fitted maximal effect.

| Compound | activity change, negative = inhibition | Potency |
| --- | --- | --- |
| CC(C)[C@@H](CC(=O)N[C@@H]1CCNC[C@H]1C(=O)N[C@H](CC(=O)N[C@@H](CCC(=O)O)CC(=O)O)Cc1ccccc1)NC(=O)C[C@H](CO)NC(=O)[C@@H]1CNCC[C@H]1N | -15.2% | – |
| C[C@]1(C(=O)NCCc2c[nH]c3ccccc23)C=C[C@@H](Cc2ccccc2)N1C(=O)c1ccccc1 | 7.45% | – |
| O=C(O)/C(=C/c1c(C(=O)O)[nH]c2cc(Cl)cc(Cl)c12)c1ccccc1 | -3.85% | – |
| COCCCn1c2nc3ccccc3nc2c2c(=O)n(Cc3ccc(Cl)cc3)c(C)nc21 | 12% | – |
| Fc1ccc(-c2ccc(-c3nn4c(-c5ccco5)nnc4s3)o2)cc1 | -24.2% | – |
| O=c1cc(-c2ccccc2)nc(N2CCCCC2)[nH]1 | -16.5% | – |
| O=C(COC(=O)c1ccc(Oc2ccccc2)cc1)Nc1nnc(-c2ccccc2)o1 | 2.91% | – |
| O=C(O)c1ccc(-n2cccc2)cc1O | -14.7% | – |
| CCCCC[C@H](O)CCCC(=O)O | 0.156% | – |
| Nc1ccc2[nH]cc(CCC(=O)O)c2c1 | -22.6% [at 11.4 µM] | – |
| COc1ccc(-c2nnc(SCC(=O)c3cccs3)o2)c(OC)c1 | 16.5% | – |
| Cc1cc(C)c2c(n1)nn1c(N3CCN(c4cccc(Cl)c4)CC3)cc(C)nc21 | 9.7% | – |
| c1ccc(Oc2ccccc2)cc1 | 4.03% | – |
| c1ccc(Nc2nc(-c3ccncc3)cs2)nc1 | – | inactive |
| CN(C)CCSS(=O)(=O)O | 9.41% [at 11.4 µM] | – |
| N#C/C(=C\c1ccc(O)c(O)c1)C(N)=O | – | 31.6 µM (active) |
| CC(C)c1ccc2c([Si](C)(C)C)c3c(nc2c1)-c1cccc(=O)n1C3 | 34.4% | – |
| O=c1[nH]c(=O)c2nc3ccccc3nc2[nH]1 | -14% | – |
| COC(=O)C(C)Sc1ccc2nnc(-c3cccc(F)c3)n2n1 (stereo not drawn) | – | 12.6 µM (active) |
| O=C(c1ccncc1)N1CCC2(CCN(Cc3cc(C(F)(F)F)cc(C(F)(F)F)c3)CC2)CC1 | -3.48% | – |
| O=S(=O)(O)c1ccc(O)c2ncccc12.O=S(=O)(O)c1ccc(O)c2ncccc12.[Zn] | -19.7% [at 11.4 µM] | – |
| CCc1c(C)nc2cc(-c3cccs3)[nH]n2c1=O | – | 39.8 µM (active) |
| Cc1nc2c(c(=O)n1Cc1ccco1)c1nc3ccccc3nc1n2Cc1ccccc1 | – | 25.1 µM (active) |
| COc1cc(NC(=O)N2CCOCC2)cc(OC)c1 | 5.67% | – |

| Compound | activity change, negative = inhibition | Potency |
| --- | --- | --- |
| CCN1C(=O)/C(=C\N2CCN(c3ccccc3)CC2)SC1=S | -0.798% | – |
| COC(=O)C1(C)C=CCN1C(=O)c1ccccc1 (stereo not drawn) | 5.4% | – |
| COCC(=O)N1CCC2(CCCN(c3ccccc3)C2)CC1 | 0.963% | – |
| O=C1OCCC=C1[C@@H](O)CCc1ccccc1 | -6.14% [at 11.4 µM] | – |
| O=c1c(-c2cc(F)cc(F)c2)nc2cnc(Oc3ccccc3)nc2n1C[C@H]1CCCO1 | 13.6% | – |
| Nc1cc(=O)nc(SCc2ccccc2)n1Cc1ccco1 | – | inactive |
| O=C(CN1C(=O)CCS(=O)(=O)c2ccccc21)NCc1ccc(F)cc1 | -2.44% | – |
| Cc1csc(NC(=O)CN2CCCCCC2)n1 | -0.72% | – |
| O=C(O)c1ccc(Cl)c(S(=O)(=O)Nc2ccccc2Cl)c1 | 0.423% | – |
| O=C(O)c1nccnc1C(=O)Nc1ccc(Br)cn1 | -0.545% | – |
| CC(=O)Nc1cccc(-c2cnc3ccccc3n2)c1 | 12.1% | – |
| O=C(O)c1cccc(S(=O)(=O)NCCO)c1 | -11.5% [at 11.4 µM] | – |
| CCOC(=O)Cc1csc(NC(=O)Nc2ccccc2)n1 | -0.891% | – |
| Cc1cc(C(=O)O)ccc1[N+](=O)[O-] | -0.468% | – |
| Oc1c(CN2CCOCC2)ccc(CN2CCOCC2)c1O | – | 0.316 µM (active) |
| COC(=O)C1=C(C)N(Cc2ccccc2)C2=C3C(=O)N(c4ccccc4)C(=O)C3[C@@](O)(C(=O)OC)C(=O)N2C1c1ccccc1 (stereo partly drawn) | 10.1% [at 11.4 µM] and 2.48% [at 11.4 µM] | – |
| O=C(NCc1ccccn1)c1ccc2nc(-c3ccco3)c(-c3ccco3)nc2c1 | – | 5.01 µM (active) |
| CCOc1ccc2[nH]c(=O)c(C(c3nnnn3CCOC)N3CCOCC3)cc2c1 (stereo not drawn) | – | 25.1 µM (active) |
| Cc1cc(C)c2c(n1)nn1c(-n3ccnc3)cc(C)nc21 | 66.3% | – |
| CCC[C@@H]1C[C@@]1(CCC)C(NS(=O)(=O)c1cccc2cccnc12)c1ccc(Cl)cc1 (stereo partly drawn) | -3.66% | – |
| COC(=O)c1cnn2c(C(F)(F)F)cc(-c3ccco3)nc12 | – | 31.6 µM (active) |
| COC(=O)C(C(=O)OC)[C@@H]1CCCC(=O)C1 | 12% [at 11.4 µM] | – |
| CN1CCC2(CC1)CCN(S(=O)(=O)c1ccccc1)CC2 | 1.8% | – |
| C1CCC2OC2C1 (stereo not drawn) | – | inactive |
